Measurements: PubChem BioAssay (Tox21)
Results filed as inconclusive are left out. A call without a number means that no potency is given here. Unmarked numbers belong to inactive results. Activity calls are given as the source filed them. Unless noted, calls follow the shape of the dose curve; as a rule, active = well fitted curve in the direction sought with a large enough effect in the repeat runs; inconclusive = weak or mixed curves; inactive = no such curve, though single readings can be large; an effect the other way counts as inactive or inconclusive.

What was measured:
[1] = qHTS assay to identify small molecule antagonists of the estrogen related receptor (ERR) signaling pathway from Tox21 library - cell viability counter screen (AID 1224834); also: nearly all actives have a fitted effect of over 30% in size; also: potency is read from the fitted curve at half-maximal effect
Procedure, shortened: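 After 17.5 h of compound exposure at 37 C, ERR cells are incubated with CellTiter-Fluor for 30 min and fluorescence intensity serves as the viability measure.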

[2] = biological target: Luciferin 4-monooxygenase (Photinus pyralis) (UniProt P08659); experiment: qHTS assay to identify small molecule inhibitors of firefly luciferase (AID 1224835); also: series mostly up to about 120 µM; nearly all actives have a fitted effect of over 25% in size
Procedure, shortened: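 Biochemical qHTS: compounds run as interplate titrations against purified firefly enzyme, with D-luciferin and ATP each at its KM concentration. Light output recorded by CCD imaging.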

[3] = qHTS assay to identify small molecule agonists of the constitutive androstane receptor (CAR) signaling pathway - cell viability counter screen (AID 1224836); also: nearly all actives have a fitted effect of over 45% in size; also: potency is read from the fitted curve at half-maximal effect; as to viability change, negative = cytotoxic: series mostly up to about 92 µM
Procedure, shortened: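 HepG2-CYP2B6-hCAR, 2500 cells/well, 4 h pre-incubation; cpd 15 conc + PK11195 0.75 uM final; 23 h, 37 C/5% CO2; CellTiter-Fluor, fluorescence.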

[4] = qHTS assay to identify small molecule antagonists of the constitutive androstane receptor (CAR) signaling pathway - cell viability counter screen (AID 1224837); also: nearly all actives have a fitted effect of over 45% in size; also: potency is read from the fitted curve at half-maximal effect; as to activity change, negative = cytotoxicity: series mostly up to about 92 µM
Procedure, shortened: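 Counter screen run in HepG2-CYP2B6-hCAR cells: 4 hr settle, compound titration (15 concentrations) with 50 nM CITCO, 23 hr at 37 C/5% CO2, CellTiter-Fluor fluorescence.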

[5] = biological target: Nuclear receptor subfamily 1 group I member 3 (Homo sapiens) (UniProt Q14994); experiment: qHTS assay to identify small molecule antagonists of the constitutive androstane receptor (CAR) signaling pathway (AID 1224838);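 also: HepG2 cells stably expressing hCAR with CYP2B6 luciferase reporter stimulated by CITCO; nearly all actives have a fitted effect of over 40% in size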; also: potency is read from the fitted curve at half-maximal effect
Procedure, shortened: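 Cell line: HepG2 double-stable for hCAR and CYP2B6-2.2kb reporter. Agonist: CITCO, 50 nM final. Compounds: 15 concentrations, 24 h, 37 C. Detection: ONE-Glo luminescence.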

[6] = biological target: Nuclear receptor subfamily 1 group I member 3 (Homo sapiens) (UniProt Q14994); experiment: qHTS assay to identify small molecule agonists of the constitutive androstane receptor (CAR) signaling pathway (AID 1224839); also: nearly all actives have a fitted effect of over 15% in size; also: potency is read from the fitted curve at half-maximal effect;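 as to activation: HepG2 cells stably carrying human CAR and a CYP2B6 luciferase reporter; series mostly up to about 92 µM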
Procedure, shortened: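 HepG2-CYP2B6-hCAR cells, 2500/well, 4 h pre-incubation; compounds 15 conc.; PK11195 0.75 uM final; 24 h, 37 C/5% CO2; ONE-Glo luciferase read.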

[7] = qHTS assay to identify small molecule antagonists of the estrogen related receptor signaling pathway with the pleiotropic PPARgamma coactivator (PGC) from Tox21 10K library - cell viability counter screen (AID 1224840; active = well fitted cell-killing curve with a large enough effect in the repeat runs, not every such curve was filed as active; also: nearly all actives have a fitted effect of over 40% in size; also: potency is read from the fitted curve at half-maximal effect)
Procedure, shortened: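 Following seeding of 2,000 PGC/ERR cells/well and 6 hours' incubation, test compounds were delivered in DMSO. The plates then sat 17.5 hours at 37 C before a fluorogenic live-cell protease reagent (CellTiter-Fluor) was read after 30 min.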

[8] = qHTS assay to identify small molecule antagonists of the estrogen related receptor signaling pathway with the pleiotropic PPARgamma coactivator (PGC) from Tox21 10K library (AID 1224841; call rule not given here; also: actives are mostly falling curves and most rising ones were filed inactive; nearly all actives have a fitted effect of over 50% in size; also: potency is read from the fitted curve at half-maximal effect; as to activity, negative = inhibition: series mostly up to about 92 µM)
Procedure, shortened: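 qHTS antagonist format: PGC/ERR cells, 2k/well, compound in DMSO by pin transfer after 6 h attachment, 18 h treatment at 37 C, One-Glo luminescence read at 30 min.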

[9] = qHTS assay to identify small molecule agonists of the estrogen related receptor signaling pathway with the pleiotropic PPARgamma coactivator (PGC) from Tox21 10K library (AID 1224842); also: nearly all actives have a fitted effect of over 15% in size
Procedure, shortened: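 PGC/ERR reporter cell line, 2,000 cells per well, incubated 6 h at 37 C before 23 nL compound in DMSO was added. After 18 h at 37 C, One-Glo luminescence read following 30 min at room temperature.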

[10] = biological target: Thyrotropin receptor (Homo sapiens) (UniProt P16473); experiment: qHTS assay to identify small molecule agonists of the thyroid stimulating hormone receptor (TSHR) signaling pathway (AID 1224843; calls by dose curve; also: nearly all actives have a fitted effect of over 45% in size; also: potency is read from the fitted curve at half-maximal effect)
Procedure, shortened: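 Steps: seed 800 TSHR-HEK293 cells per well; add test compound and hold 30 min at ambient temperature; dispense cAMP-d2 then anti-cAMP cryptate; incubate 1 h at ambient; measure fluorescence intensity.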

[11] = qHTS assay to identify small molecule agonists of the hypoxia (HIF-1) signaling pathway - cell viability counter screen (AID 1224844; calls by dose curve; also: nearly all actives have a fitted effect of over 50% in size; also: potency is read from the fitted curve at half-maximal effect)
Procedure, shortened: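 Cells (HRE-bla ME-180, 2,000 per well) sat 5 hrs at 37C, got compound for 17 hrs, were read for CCF4-AM FRET, and were finally lysed with CellTiter-Glo for a 30 min room-temperature luminescence read.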

[12] = qHTS assay to identify small molecule agonists of H2AX - cell viability counter screen (AID 1224847; calls by dose curve; also: top concentration of the series differs between compounds; nearly all actives have a fitted effect of over 30% in size)
Procedure, shortened: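 Cells plated first: CHO-K1, 1000 per well in 10% FBS medium, incubated overnight at 37C. Then 15-point compound titration added (final DMSO 0.76%) for 3 hr. Finally CellTiter-Glo added and luminescence read.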

[13] = qHTS assay to identify small molecule agonists of H2AX (AID 1224845; active = well fitted activation curve with a large enough effect in the signal ratio in the repeat runs, not every such curve was filed as active; the % refers to the signal ratio)
Procedure, shortened: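 Wild-type CHO-K1 cells, plated overnight, exposed 3hr at 37C to 15 concentrations (0.76% DMSO final). Lysed, then HTRF anti-pH2AX (S139) cryptate and anti-H2AX-d2 antibodies, 24 hr room temperature; 665/620 nm emission read.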

[14] = qHTS assay to identify small molecule agonists of the hypoxia (HIF-1) signaling pathway (AID 1224846; active = well fitted activation curve with a large enough effect in the signal ratio in the repeat runs, not every such curve was filed as active; the % refers to the signal ratio)
Procedure, shortened: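 A low-serum medium (0.5% dialyzed FBS) holding 2,000 HRE-bla ME-180 cells per well is preincubated for 5 hrs, dosed with compounds by pintool, and kept a further 17 hrs at 37C, 5% CO2 before CCF4-AM FRET detection of beta-lactamase.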

[15] = qHTS assay to identify small molecule antagonists of the estrogen related receptor signaling pathway with the pleiotropic PPARgamma coactivator (PGC) cell viability counter screen (AID 1224822; also: potency is read from the fitted curve at half-maximal effect; as to viability change, negative = cytotoxic: series mostly up to about 46 µM)
Procedure, shortened: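 PGC/ERR cells were plated at 2,000 per well and allowed 6 h to settle before compound addition. Following 17.5 h at 37 C, CellTiter-Fluor reagent was added and fluorescence was read 30 min later.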

[16] = tested on: estrogen-related receptor alpha (ERRalpha) with PGC-1alpha coactivator, human; experiment: qHTS assay to identify small molecule antagonists of the estrogen related receptor signaling pathway with the pleiotropic PPARgamma coactivator (PGC) (AID 1224821; calls by dose curve; also: nearly all actives have a fitted effect of over 50% in size; also: potency is read from the fitted curve at half-maximal effect;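 as to activity change, negative = inhibition: series mostly up to about 46 µM; lower luminescence signal means antagonism of PGC/ERR signalling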)
Procedure, shortened: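 Cells engineered for PGC/ERR signalling (line from NTP) were plated 6 h at 37 C/5% CO2, then exposed to DMSO-dissolved compound for 18 h at 37 C. Luciferase activity was read by One-Glo luminescence after 30 min at room temperature.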

[17] = qHTS assay to identify small molecule agonists of the estrogen related receptor signaling pathway with the pleiotropic PPARgamma coactivator (PGC) (AID 1224823)
Procedure, shortened: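 PGC/ERR reporter cells were seeded, rested 6 h at 37 C/5% CO2, then exposed to compounds in DMSO by pin transfer for 18 h at 37 C. Luciferase activity was read as luminescence after One-Glo reagent and 30 min at room temperature.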

Chain of Nuclear receptor subfamily 1 group I member 3 (Homo sapiens) (Q14994 whole entry, looked up): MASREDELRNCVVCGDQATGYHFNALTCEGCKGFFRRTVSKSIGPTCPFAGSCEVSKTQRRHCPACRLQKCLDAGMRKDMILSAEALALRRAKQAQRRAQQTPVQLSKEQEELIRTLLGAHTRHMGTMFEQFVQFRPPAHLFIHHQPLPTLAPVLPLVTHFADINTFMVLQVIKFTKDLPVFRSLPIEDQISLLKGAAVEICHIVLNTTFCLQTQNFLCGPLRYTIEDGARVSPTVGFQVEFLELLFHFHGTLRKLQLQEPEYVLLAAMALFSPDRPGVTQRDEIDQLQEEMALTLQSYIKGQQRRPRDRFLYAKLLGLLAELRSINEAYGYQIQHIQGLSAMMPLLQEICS
Chain of Luciferin 4-monooxygenase (Photinus pyralis) (P08659 whole entry, looked up): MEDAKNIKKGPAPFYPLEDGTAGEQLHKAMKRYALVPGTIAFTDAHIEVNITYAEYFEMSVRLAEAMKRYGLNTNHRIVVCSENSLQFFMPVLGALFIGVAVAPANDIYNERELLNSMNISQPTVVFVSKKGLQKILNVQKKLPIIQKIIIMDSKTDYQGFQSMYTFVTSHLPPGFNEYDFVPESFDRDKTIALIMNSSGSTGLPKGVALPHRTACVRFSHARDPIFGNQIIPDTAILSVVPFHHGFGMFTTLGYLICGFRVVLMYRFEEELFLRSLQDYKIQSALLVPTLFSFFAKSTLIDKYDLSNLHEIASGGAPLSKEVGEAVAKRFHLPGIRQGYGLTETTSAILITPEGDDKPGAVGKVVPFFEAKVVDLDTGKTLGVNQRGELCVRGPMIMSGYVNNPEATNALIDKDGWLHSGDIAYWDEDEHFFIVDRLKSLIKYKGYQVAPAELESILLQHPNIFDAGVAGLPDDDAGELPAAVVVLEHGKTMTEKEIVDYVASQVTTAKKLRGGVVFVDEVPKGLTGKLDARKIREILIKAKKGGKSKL
Chain of Thyrotropin receptor (Homo sapiens) (P16473 whole entry, looked up): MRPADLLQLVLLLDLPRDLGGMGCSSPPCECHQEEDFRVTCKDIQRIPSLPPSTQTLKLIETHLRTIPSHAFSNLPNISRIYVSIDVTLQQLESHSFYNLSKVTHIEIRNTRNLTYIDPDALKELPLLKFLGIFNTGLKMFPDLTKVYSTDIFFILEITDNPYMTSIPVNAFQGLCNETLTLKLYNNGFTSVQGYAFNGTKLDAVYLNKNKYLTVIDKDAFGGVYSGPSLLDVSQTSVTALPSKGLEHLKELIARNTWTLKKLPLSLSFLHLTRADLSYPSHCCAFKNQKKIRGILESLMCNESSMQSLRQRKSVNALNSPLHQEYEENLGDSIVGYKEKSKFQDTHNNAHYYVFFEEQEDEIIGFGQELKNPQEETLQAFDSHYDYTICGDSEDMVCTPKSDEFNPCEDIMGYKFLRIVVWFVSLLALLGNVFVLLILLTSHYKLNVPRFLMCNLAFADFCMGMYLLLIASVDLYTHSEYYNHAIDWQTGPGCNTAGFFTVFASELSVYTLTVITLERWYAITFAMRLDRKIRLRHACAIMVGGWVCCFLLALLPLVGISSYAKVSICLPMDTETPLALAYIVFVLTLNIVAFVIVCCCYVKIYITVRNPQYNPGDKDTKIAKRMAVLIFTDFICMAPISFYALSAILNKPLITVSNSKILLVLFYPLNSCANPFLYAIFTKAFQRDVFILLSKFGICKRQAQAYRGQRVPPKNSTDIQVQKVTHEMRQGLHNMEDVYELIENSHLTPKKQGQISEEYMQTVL

COc1cc(OC)nc(NC(=O)NS(=O)(=O)Nc2ccccc2C(=O)N(C)C)n1
Potency [1]: inactive | Potency [2]: inactive | Potency [3]: inactive | Potency [4]: inactive | Potency [5]: inactive | Potency [6]: inactive | Potency [7]: inactive | Potency [8]: inactive | Potency [9]: inactive | Potency [10]: inactive | Potency [11]: inactive | Potency [12]: inactive

Cc1cccc(C)c1C
Potency [1]: inactive | Potency [2]: inactive | Potency [3]: inactive | Potency [4]: inactive | Potency [5]: inactive | Potency [6]: inactive | Potency [7]: inactive | Potency [10]: inactive | Potency [11]: inactive | Potency [13]: inactive | Potency [12]: inactive

COc1cc(C(C)C)ccc1C
viability change, negative = cytotoxic [1]: 2.54% [at 19 µM] | activity change, negative = inhibition [2]: 1.91% [at 23.6 µM] | viability change, negative = cytotoxic [3]: 2.67% [at 19 µM] | activity change, negative = cytotoxicity [4]: 1.68% [at 19 µM] | activity, negative = inhibition [5]: -11.9% [at 19 µM] | activation [6]: -0.0502% [at 19 µM] | viability change, negative = cytotoxic [7]: -28.8% [at 19 µM] | activation [10]: 6.84% [at 19 µM] | activity change, negative = cytotoxicity [11]: 21.3% [at 15.8 µM] | activation (H2AX phosphorylation) [13]: 0.221% [at 31.6 µM] | activation [14]: -0.0499% [at 15.8 µM] | activity change, negative = cytotoxicity [12]: 1.56% [at 31.6 µM]

CC(N)(Cc1ccc(O)c(O)c1)C(=O)O (stereo not given)
Potency [15]: inactive

c1ccc(C2CN3CCSC3=N2)cc1 (stereo not given)
Potency [15]: inactive

O=[N+]([O-])c1ccc(O)c2ncccc12
Potency [1]: 11.9 µM (active) | Potency [2]: inactive | Potency [3]: inactive | Potency [4]: inactive | Potency [5]: inactive | Potency [6]: 11.9 µM (active) | Potency [7]: 10.6 µM (active) | Potency [8]: 5.31 µM (active) | Potency [9]: inactive | Potency [10]: inactive | Potency [11]: inactive | Potency [12]: inactive

CCCCCCCCc1ccc(Nc2ccc(CCCCCCCC)cc2)cc1
Potency [1]: inactive | Potency [2]: inactive | Potency [3]: inactive | Potency [4]: inactive | Potency [5]: inactive | Potency [6]: inactive | Potency [7]: inactive | Potency [8]: 11.9 µM (active) | Potency [9]: inactive | Potency [10]: inactive | Potency [11]: inactive | Potency [13]: inactive | Potency [14]: inactive | Potency [12]: inactive

Clc1cccc(Cl)n1
Potency [1]: inactive | Potency [2]: inactive | Potency [3]: inactive | Potency [4]: inactive | Potency [5]: inactive | Potency [6]: inactive | Potency [7]: inactive | Potency [8]: inactive | Potency [9]: inactive | Potency [11]: inactive | Potency [14]: inactive | Potency [12]: inactive

N#Cc1nc(Cl)c(Cl)c(Cl)c1Cl
Potency [1]: 27.3 µM (active) | Potency [2]: inactive | Potency [3]: 43.3 µM (active) | Potency [4]: 27.3 µM (active) | Potency [5]: 24.3 µM (active) | Potency [6]: inactive | Potency [7]: 15.4 µM (active) | Potency [8]: 12.2 µM (active) | Potency [9]: inactive | Potency [10]: 34.4 µM (active) | Potency [11]: 34.7 µM (active)

CCc1cccc(C)c1N(C(=O)C(=O)O)C(C)COC (stereo not given)
Potency [1]: inactive | Potency [2]: inactive | Potency [3]: inactive | Potency [4]: inactive | Potency [5]: inactive | Potency [6]: inactive | Potency [7]: inactive | Potency [10]: inactive | Potency [11]: inactive | Potency [12]: inactive

CCCCN(CC)c1nc(C)nc2c1c(C)cn2-c1c(C)cc(C)cc1C
Potency [16]: 12.8 µM (active) | Potency [15]: 16.8 µM (active) | Potency [17]: inactive

CCN(CCC#N)c1ccc(N=Nc2ccc([N+](=O)[O-])cc2)cc1
Potency [1]: inactive | Potency [2]: inactive | Potency [3]: inactive | Potency [4]: inactive | Potency [5]: inactive | Potency [6]: 13.7 µM (active) | Potency [7]: inactive | Potency [8]: inactive | Potency [10]: inactive | Potency [11]: inactive | Potency [13]: inactive | Potency [14]: inactive

C=Cc1ccc(O)c(OC)c1
Potency [1]: inactive | Potency [2]: inactive | Potency [3]: inactive | Potency [4]: inactive | Potency [5]: inactive | Potency [6]: inactive | Potency [7]: inactive | Potency [10]: inactive | Potency [11]: inactive

C=C1C(=O)O[C@@H]2[C@H]3O[C@]3(C)CCC=C(C)CC[C@@H]12
Potency [17]: inactive

O=C1NC(=O)c2c1c(-c1ccccc1)cc1[nH]c3ccc(O)cc3c21
Potency [16]: inactive | Potency [17]: inactive

CC1(C)[C@H]2CC[C@]1(C)C(=O)C2
Potency [1]: inactive | Potency [2]: inactive | Potency [3]: inactive | Potency [4]: inactive | Potency [5]: inactive | Potency [6]: inactive | Potency [7]: inactive | Potency [8]: inactive | Potency [9]: inactive | Potency [10]: inactive | Potency [11]: inactive | Potency [12]: inactive
